“And” between values parts separate entries of the source, which are not always exact repeats. Equal values may be shown once. Screen size: about 280,000 compounds; about 820 (0.29%) were called active. Where a call stands in place of a potency, no number is given. Not shown: some 1% with an inconclusive outcome. The call rests on the fitted dose curve; in most records, active means well fitted curve in either direction with a large enough effect; inconclusive means small, poorly fitted or top-dose-only effect; inactive means flat fitted curve, though single readings scatter. For the sample, actives were picked, then their nearest neighbours and some compounds at random. Some structures have more than one record in an assay (separate samples or runs), and their calls can disagree.
Assay: Total Fluorescence Counterscreen for Inhibitors of the Interaction of Thyroid Hormone Receptor and Steroid Receptor Coregulator 2
Settings: TRb/SRC2 Texas Red total fluorescence interference; series mostly up to 106 µM
Excerpt: NIH Molecular Libraries Probe Production Network [MLPCN]
NIH Chemical Genomics Center [NCGC]
Assay Provider: R. Kip Guy, St. Jude Children's Research Hospital
Thyroid receptor (TR) regulates many homeostatic processes including basal metabolism, cardiovascular function, body weight, and lipid trafficking. TR modulators are potential therapeutics for obesity and hyperlipidemias but current thyroid analogs have undesirable side effects, particularly cardiac stimulation. To identify inhibitors that specifically prevent the interaction of TR with the steroid receptor […] 2 (SRC2), a fluorescence polarization assay was screened. This assay detects interaction of the ligand-binding domain of human TRb with a Texas Red labeled SRC2 peptide, corresponding to a 20 amino acid region of the nuclear receptor interaction domain (Arnold et al., 2006). Total fluorescence (555 nm excitation and 632 nm emission) was measured to identify potential fluorescent and light absorbing compounds. Such compounds may be artifacts that interfere with the fluorescence polarization assay.
Arnold, L. A.; Estebanez-Perpina, E.; Togashi, M.; Shelat, A.; Ocasio, C. A.; McReynolds, A. C.; Nguyen, P.; Baxter, J. D.; Fletterick, R. J.; Webb, P.; Guy, R. K. A high-throughput screening method to identify small molecule inhibitors of thyroid hormone receptor coactivator binding. Sci STKE 2006, p 13.
NCGC Assay Protocol Summary:
For screening, 5 uL/well 0.6 uM TRb and 20 nM SRC2 Texas Red in protein buffer (20mM Tris hydrochloride, 100mM NaCl, 10% glycerol, 1mM EDTA, 0.01% NP-40, 1mM DTT, 1uM T3 and 5% DMSO) was dispensed into black solid 1536-well plates (Grenier) using a solenoid-based dispenser. Following transfer of 23 nL compound or DMSO vehicle by a pin tool, the plates were centrifuged 15 s at 1000 RPM and incubated 5 hr at ambient temperature. The plates were read by an Envision (Perkin Elmer) to detect fluorescence polarization of SRC2 Texas Red (555 nm excitation and 632 nm emission). Data were normalized to unbound (all components except TRb) and bound SRC2 Texas Red controls. Total fluorescence (TF) was calculated as follows: TF = S + 2P where S and P are fluorescence readings in the parallel and perpendicular channels, respectively.
Keywords: NIH Roadmap, MLPCN, MLI, MLSMR, qHTS, NCGC, qHTS, thyroid hormone receptor, steroid receptor coactivator, fluorescence polarization
Potency means the concentration at half of the fitted maximal effect; tags describe the fitted curve by direction and shape or compound fluorescence and quenching.

| Structure (SMILES) | Potency |
| --- | --- |
| CCCCCCCCCCCCCCCC | inactive |
| O=C(Nc1ccc(N2CCOCC2)cc1)c1ccc2c(c1)OCO2 | inactive |
| N#C/C(=C/c1ccc(N2CCOCC2)o1)C(=O)N1CCOCC1 | 44.7 µM [fluorescent] (active) |
| O=C(Cn1c(=O)nc(-c2ccccc2)c2cc(Cl)ccc21)NCc1ccc(Cl)cc1 | inactive |
| COc1cccc(CNC(=O)Cc2csc3nc(-c4ccccc4)cn23)c1 | inactive |
| CCOCCCNC(=O)c1c(NC(=O)c2nc(SC)ncc2Cl)sc2c1CCCC2 | inactive |
| Cc1cccc(-n2ccnc2SCC(=O)Nc2cccc3ccccc23)c1C | inactive |
| Cc1ccc(-c2noc(CSc3nnc(-c4ccc(Cl)cc4)n3C)n2)cc1 | inactive |
| COc1ccc2c(c1)C(SCC(=O)NCc1ccccc1)CC(C)(C)O2 (stereo not drawn) | inactive |
| CCOc1cc(NC(=S)NCCCOC)c(OCC)cc1NC(=O)c1ccco1 | 7940 µM [quencher] (active) |
| O=C(Oc1ccc([N+](=O)[O-])cc1)c1ccc(Cl)c(S(=O)(=O)N2CCCCC2)c1 | 0.316 µM [quencher] (active) |
| CCOc1ccc(N2CC(C)Cn3c2nc2c3c(=O)n(Cc3c(F)cccc3Cl)c(=O)n2C)cc1 (stereo not drawn) | inactive |
| CCOC(=O)c1ccc(NC(=O)CCn2c(=O)oc3ccccc32)cc1 | 501 µM [quencher] (active) |
| CCCn1c2ccccc2c2cnn(CC(=O)N(C)c3ccccc3CC)c(=O)c21 | inactive |
| CCOC(=O)c1ccc(NC(=O)CC2C(=O)N(c3cccc(OC)c3)C(=O)N2C2CCCCC2)cc1 (stereo not drawn) | inactive |
| Oc1c(Cl)cc(Cl)c(Cl)c1Cc1c(O)c(Cl)cc(Cl)c1Cl | inactive and 44.7 µM [quencher] (active) |
| CC(NC(=O)c1cc2c(=O)n3ccccc3nc2n(C(C)C)c1=N)c1ccccc1 (stereo not drawn) | inactive |
| O=C(Nc1cc(C(F)(F)F)ccc1Cl)c1ccc2c(c1)CCN2S(=O)(=O)c1ccccc1 | inactive |
| O=C(CN1CCSc2ccccc21)N1CCN(c2ccccc2)CC1 | inactive |
| CCC(C(=O)NCc1ccc(OC)cc1)n1nc(C)n2c(cc3occc32)c1=O (stereo not drawn) | inactive |
| Cc1ccc(C)c(N2CCN(C(c3ccccc3)c3nnc(-c4ccccc4)o3)CC2)c1 (stereo not drawn) | inactive |
| Cc1ccccc1C(=O)Nc1nnc(S(=O)(=O)N(C)c2ccc(Cl)cc2)s1 | 31.6 µM [quencher] (active) |
| CCOc1ccc2nc(N3CCCC(C(=O)Nc4cc(C)ccc4C)C3)sc2c1 (stereo not drawn) | 20 µM [quencher] (active) |
| O=C(NCCc1ccccc1)c1cnc2sc(N3CCCC3)nn2c1=O | inactive |

| Structure (SMILES) | Potency |
| --- | --- |
| COc1ccccc1NC(=O)c1cc(S(=O)(=O)NCCc2ccccc2)ccc1F | inactive |
| O=C(CCn1c(=O)oc2ccccc21)Nc1ccon1 | inactive |
| CCOC(=O)c1scc(-c2ccc(C)cc2)c1S(=O)(=O)Nc1cc(C)ccc1C | inactive |
| COc1cccc(CN2C(=O)CCC2(C)C(=O)NC2CCCCCC2)c1 (stereo not drawn) | inactive |
| COc1ccc(-c2nnc(SCC(=O)Nc3ccc(C(C)C)cc3)nc2-c2ccc(OC)c(OC)c2)cc1OC | inactive |
| COc1cc(NC(=O)c2cc(C3CC3)nc3c2c(C)nn3-c2ccccc2)cc(OC)c1 | inactive |
| COC(=O)c1ccc(CSc2nncn2C)cc1 | inactive |
| N#C/C(=C/c1ccc(N2CCCCC2)o1)C(=O)NCCc1c[nH]c2ccccc12 | inactive |
| CCn1cc2nc(SCc3cccc(F)c3)n(CCc3ccccc3)c(=O)c2n1 | inactive |
| CSc1ccccc1NC(=O)CCS(=O)(=O)c1nc(-c2cccs2)cc(C(F)(F)F)n1 | inactive |
| CC(C)CC(=O)NCC(c1ccc2c(c1)OCO2)N1CCN(c2ccc(F)cc2)CC1 (stereo not drawn) | inactive |
| O=C(NCCCN1CCN(c2cccc(Cl)c2)CC1)c1nnc(Cc2ccc(F)cc2Cl)o1 | inactive |
| CCOC(=O)c1ccc(NC(=O)CCS(=O)(=O)c2ccc3c(c2)oc(=O)n3C)cc1 | inactive |
| O=C(Cn1c(=O)n(Cc2cccs2)c(=O)c2cccnc21)Nc1ccc(F)cc1 | inactive |
| CCN(C(=O)Cn1cc(S(=O)(=O)N2CCN(c3ccccc3F)CC2)c2ccccc2c1=O)c1ccc(C)c(C)c1 | inactive |
| CCOCCCNC(=O)c1c(NC(=O)Cc2coc3ccc(C)cc23)sc2c1CCC2 | 35.5 µM [quencher] (active) |
| Cc1ccccc1C(=O)N(Cc1ccc(N(C)C)cc1)CC1CCCO1 (stereo not drawn) | inactive |
| C=Cc1ccc(Cn2c(C(=O)O)c(CNC3CCCC3)c3ccc(C)cc32)cc1 | inactive |
| O=C(/C=C/Nc1ccccc1OC(F)(F)F)C(F)(F)F | inactive |
| CCOC(=O)c1ccc2c(c1)N(Cc1cccc(OC)c1)C(=O)c1ccccc1S2(=O)=O | inactive |
| CCC(=O)Nc1cccc(C(=O)OCc2cc(=O)n3nc(CC)sc3n2)c1 | inactive |
| CCOc1ccc2nc(N3CCC(C(=O)Nc4cc(C)ccc4C)CC3)sc2c1 | inactive |
| Oc1ccc(O)c2c(O)cccc12 | 28.2 µM [quencher] (active) |
| CCc1ccccc1NC(=O)Cn1c(=O)n(-c2cccc(C)c2)c(=O)c2c1c1cc(OC)ccc1n2C | inactive |

Reference: PubChem BioAssay AID1479 (National Center for Advancing Translational Sciences (NCATS), 2009)
